Tested on: Plasmodium falciparum
Experiment: GSK_TCMDC: Inhibition of Plasmodium falciparum 3D7 in whole red blood cells, using parasite LDH activity as an index of growth. Test compounds present at 2uM
Format: functional

Point of comparison: `CC(C)Cn1c(Sc2ccc(C#N)c([N+](=O)[O-])c2)nnc1-c1ccc(N(C)C)cc1`, Inhibition 98%. Against it:
- CCc1cc(I)c2c(c1)C(NCCCNc1cc(=O)c3ccccc3[nH]1)CCN2.CS(=O)(=O)O (stereo not given) — lower, 89%
- Cn1nccc1C(=O)NCCNCc1ccc(-c2ccc(-c3nc4cc(C(F)(F)F)ccc4[nH]3)s2)cc1.O=C(O)C(F)(F)F — higher, 100%
- CCCCC(=O)Nc1cc(=O)[nH]c2nc(-c3ccc(Cl)cc3)nn12 — lower, 89%
- CCOC(=O)CN1Cc2cc(NCc3ccc4ccc5nc(C)[nH]c(=O)c5c4c3)ccc2C1=O — lower, 84%
- CC(=O)Nc1csc(-c2cnc(/C=C(\C)C[C@@H]3OC[C@H](C[C@@H]4O[C@H]4[C@@H](C)[C@H](C)O)[C@@H](O)[C@H]3O)o2)c1 — lower, 94%
- N#Cc1cccc(C(=O)Nc2cccc(-c3ccc(CN4CCC(O)CC4)cc3)c2)c1.O=C(O)C(F)(F)F — lower, 86%
- O=C(NCC1CCC(C(=O)NCc2cccc(C(F)(F)F)c2)CC1)c1ccc(O)c(-c2ccc(Cl)c(Cl)c2)c1 (stereo not given) — the same, 98%
- Cc1ccc(Cc2cnc(CN3CCCCC3)c(O)c2)cc1.Cl — lower, 93%
- Cl.Nc1c2c(nc3ccc(NC(=O)CCCCCc4ccccc4)cc13)CCCC2 — higher, 100%
- O=C(NCCN1CCC(c2ccncc2)CC1)c1ccc(Nc2nccc(Nc3ccc(Oc4ccccc4)cc3)n2)cc1 — higher, 100%
- CC(C)CNC(=O)c1cncc(-c2ccc(CN3CCC(N4CCCC4)CC3)cc2)c1.O=C(O)C(F)(F)F — higher, 100%
- O=C(/C=C/c1ccc(Cl)c(Cl)c1)NCCCCCN1CC[C@H](NC(=O)c2sc3ccccc3c2Cl)C1 — lower, 97%
- COc1ccc(-c2cccc(NC(=O)c3cccc(Cl)c3)c2)cc1CN(C)CCN(C)C.O=C(O)C(F)(F)F — higher, 100%
- CN(C)C(=O)c1ccc(CN(Cc2cccc(OC(C)(C)C)c2)Cc2ccc3c(c2)OCCO3)cc1 — lower, 96%
- CN1CCN(CCCNCc2cccc(Nc3nccc(Nc4ccc(Oc5ccccc5)cc4)n3)c2)CC1 — higher, 100%
- O=C(NCCCCCN1CCC(c2c[nH]c3ccccc23)CC1)Nc1ccc(I)cc1 — higher, 100%
- Cc1[nH]c(C)c(-c2ccc(-c3cccc(OC(F)(F)F)c3)nc2)c(=O)c1Cl — the same, 98%
- CC(C)N1CCC(N(Cc2ccc(-c3ccc(C(F)(F)F)cc3)cc2)C(=O)Cn2c(CCc3cccc(F)c3F)cc(=O)c3ccccc32)CC1.O=C(O)C(O)C(O)C(=O)O — higher, 99%
- COc1cc2c(cc1OC)C(C(=O)c1ccccc1)=NCC2.Cl — lower, 85%
- O=C(Cc1c[nH]cn1)Nc1cccc(-c2ccc(-c3nc4cc(F)ccc4[nH]3)s2)c1 — higher, 100%
- COc1ccc(C(c2ccc(N(C)C)cc2)c2ccc(N(C)C)cc2)cc1 — higher, 100%
- O=C(Nc1ccc(F)cc1)c1cnc(N2CCN(c3ccncc3)CC2)c(Cl)c1.O=C(O)C(F)(F)F — higher, 100%
- O=C(/C=C/c1ccc(Cl)c(Cl)c1)NCCCCCN1CCC(NC(=O)c2cccc(Cl)c2)CC1 — the same, 98%
- CCC/C=C/c1c(CNCCCNc2cc(=O)c3ccccc3[nH]2)sc(CC)c1Br.Cl — lower, 88%
- COc1cc2nc(N3CCC(CNC(=O)c4ccc(-c5ccc(C(F)(F)F)cc5)cc4)CC3)nc(N)c2cc1OC — higher, 100%
- COc1cc(/C=N/Nc2nc(Nc3ccccc3)nc(Nc3ccccc3)n2)ccc1OCc1ccccc1[N+](=O)[O-] — the same, 98%
- CC[C@H](NC(=O)c1c(CN2CCC(N3CCCCC3)CC2)c(-c2ccccc2)nc2cc(O)ccc12)c1ccccc1 — lower, 94%
- Cc1cc(-c2cnc(N)c(-c3ccc(N4CCN(C)CC4)cc3)c2)cc(C)c1O — higher, 100%
- Cc1nc(N)nc(N)c1OCCCOc1cccc(Cl)c1Cl.Cl — lower, 93%
- COc1ccc(NC(=O)Nc2cc(C)nc3cccnc23)cc1Cn1ccnc1 — higher, 100%
- O=C(c1cccs1)N1CCN(c2ccc([N+](=O)[O-])c(NC3CC3)c2)CC1 — higher, 100%
- O=C(N[C@@H](CC1CCCCC1)C(=O)NCCN1CCCC1)c1ccc(O)c(-c2cccc(C(F)(F)F)c2)c1 — higher, 99%
- OCCN1CCN(c2nc(Nc3cccc(F)c3)c3cnn(-c4ccccc4)c3n2)CC1 — higher, 100%
- O=C(Nc1ccc(-c2nc3ccccc3[nH]2)cc1)c1ccc(N2CCOCC2)c([N+](=O)[O-])c1 — higher, 100%
- Cl.Oc1ccccc1Nc1nc(NCc2ccco2)c2ccccc2n1 — higher, 99%
- Cc1cccc2nc(-c3ccc(-c4cccc(CN5CCN(c6ccncc6)CC5)c4)s3)[nH]c12.O=C(O)C(F)(F)F — higher, 100%
- Cc1cccc2nc(-c3ccc(-c4ccc(C(=O)NCCc5cn(C)cn5)cc4)s3)[nH]c12 — lower, 88%
- Cc1cccc2nc(-c3ccc(-c4cccc(CN5CCC(CO)CC5)c4)s3)[nH]c12.O=C(O)C(F)(F)F — higher, 99%
- Cl.O=C(C=Cc1cccc(F)c1)NC1CCC(CCN2CCc3ccc(-c4cnccn4)cc3CC2)CC1 (stereo not given) — higher, 100%

— ChEMBL document CHEMBL1157539, “Thousands of chemical starting points for antimalarial lead identification” (Nature, 2010)
